tim23-1 inh: growth inhibitors of tim23-1 mutant yeast, primary screen, luminescence, uHTS. AID 463212, 2010. S. cerevisiae tim23-1 growth, BacTiter-Glo luminescence, 24 h. 330,000 compounds, 1.3% hits. inhibition, % at 20 µM;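 active means growth inhibition of the mutant yeast at or above 50%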;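 further: temperature-sensitive mutant grown at 25 °C; plate controls were DMSO-treated mutant yeast for no effect and medium wells lacking yeast for full effect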
MPTP block: mitochondrial permeability transition pore inhibitors, primary screen, biochemical, isolated mouse mitochondria, absorbance | Ca2+ swelling absorbance, 30 min | inhibition, % at 10 µM | 360,000 compounds, 1.4% hits;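 active means inhibition of 50% or more, scaled per plate between neutral and stimulator controls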;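 further: 0% = DMSO wells given calcium and 100% = 1 mM EGTA wells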
Mdm2-MdmX inh: inhibitors of human Mdm2-MdmX association, primary screen, cell-based, luminescence, split luciferase, SaOS-2, uHTS | Protein Mdm4 (Homo sapiens) + E3 ubiquitin-protein ligase Mdm2 (Homo sapiens), … | SaOS-2 split-luciferase Mdm2/MdmX complementation | inhibition, % at 8 µM | 330,000 compounds, 3% hits | AID 485346, 2010;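 active means inhibition of at least 50% at 8 µM in the primary screen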
TIM10 inh: growth inhibitors of isogenic TIM10 control yeast, primary screen, counter-screen for tim10-1 yeast inhibitor project, luminescence, uHTS; S. cerevisiae TIM10 strain growth, BacTiter-Glo luminescence, 24 h; inhibition, % at 10 µM; 330,000 compounds, 1.4% hits;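 active means inhibition of 40% or more at the single tested concentration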;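 further: wild-type TIM10 isogenic control strain grown at permissive 25 °C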
tim10-1 inh: growth inhibitors of tim10-1 mutant yeast, primary screen, luminescence, uHTS; S. cerevisiae tim10-1 ts strain growth, BacTiter-Glo, 24 h; inhibition, % at 20 µM; 330,000 compounds, 2.2% hits;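 active means inhibition of at least 40%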;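 further: mutant grown at 25 °C; 0% = DMSO wells with yeast and 100% = wells holding no yeast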
tim10-1 confirm: growth inhibitors of tim10-1 mutant yeast, confirmation, single concentration, luminescence, S. cerevisiae | shares compounds with tim10-1 inh | S. cerevisiae tim10-1 ts strain growth, BacTiter-Glo, 24 h | inhibition, % at 20 µM | 7,400 compounds, 56% hits;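 active means inhibition of yeast growth at or above a set limit in either of two repeat tests at 20 µM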;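 further: tim10-1 mutant grown at permissive 25 °C to find synthetic lethal compounds; 0% = DMSO yeast wells and 100% = medium wells without yeast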
* marks the source's active call; other numbers are inactive results; . = no result shown. An excerpt weighted towards active compounds, which were near 6.3% of everything screened.

SMILES	tim23-1 inh	MPTP block	Mdm2-MdmX inh	TIM10 inh	tim10-1 inh	tim10-1 confirm
Cc1ccc(Cn2ccsc2=NC(=O)COC(=O)c2ccc(NC(=O)CC#N)cc2)cc1	10.0	0.2	14.8	-1.2	-5.1	.
C=CCn1c(CNc2ccccc2)nnc1SCC(=O)N/N=C/c1ccc(O)cc1O	0.1	-2.7	29.1	-1.9	7.9	.
O=C(N/N=C/c1ccc([N+](=O)[O-])o1)c1cc2c(ccc3ccccc32)o1	.	-0.9	.	.	.	.
Cc1cccn2cc(CSc3nnc(Nc4ccc(C(C)C)cc4)s3)nc12	16.4	5.7	21.7	16.9	44.9*	28.1
COC(=O)c1c(NC(=O)c2nn(C)cc2Cl)sc2c1CCCC2	44.0	5.9	3.8	32.3	49.9*	13.9
CCc1ccc(S(=O)(=O)N2CCN(c3ccccc3OC)CC2)cc1	21.7	2.2	17.8	3.0	14.8	.
CC1(C)CC(=O)/C(=C(\O)c2ccccc2)C(=NCCc2ccccc2)C1	34.6	0.3	-2.6	12.9	45.0*	28.0
Brc1ccc(CNCc2cccs2)cc1	-21.6	0.6	-5.5	-19.6	3.8	.
S=C(Nc1ccc(Cl)cc1)c1nc2ccccc2[nH]1	36.2	4.2	-43.3	37.6	48.5*	35.9*
CCCCNC(=O)C(=O)Nc1ccc2c(c1)N(S(=O)(=O)c1cccs1)CCC2	.	-1.4	.	.	.	.
COC(=O)[C@]1(Sc2ccc(OC)cc2)CC(=O)N[C@@H]1c1ccccc1	.	1.7	.	.	.	.
COc1ccc(-c2cn3ccccc3n2)cc1	23.6	1.7	-80.1	20.5	-2.8	.
Cc1ccccc1NC(=O)CC1SC(=O)N(c2ccccc2)C1=O (stereo unspecified)	36.6	0.0	-12.2	6.5	44.9*	37.9*
O=C(O)c1ccc(Cl)c(NC(=O)C2CCN(S(=O)(=O)c3cccs3)CC2)c1	.	0.7	.	.	.	.
COc1ccc(-c2nc3ccc(Cl)cn3c2Cc2ccc(C)cc2)cc1OC	.	0.3	.	.	.	.
Cc1onc(-c2ccccc2Cl)c1-c1nc(-c2ccccn2)no1	7.3	-2.1	19.4	-10.6	16.3	.
Cc1ccc(S(=O)(=O)/N=C(\N)Nc2nc(C)c3ccccc3n2)cc1	30.9	-3.5	-35.5	6.7	44.7*	9.9
CCOC(=O)C1=CCN(S(=O)(=O)c2ccccc2Br)C1c1ccc(Cl)c(Cl)c1 (stereo unspecified)	.	-0.1	.	.	.	.
CCC(CC)C(=O)Nc1ccc(Cl)c(Cl)c1	32.8	0.6	-2.9	12.5	40.7*	21.8
COc1cccc(Nc2nc(C)nc3c2oc2ccccc23)c1	34.0	-0.9	-14.9	24.0	43.2*	29.4
CCOC(=O)c1ccc(NC(=S)N2CCSC2c2ccc(Br)cc2)cc1 (stereo unspecified)	37.4	-1.6	7.6	25.1	40.1*	29.5
CCc1nc2ccc(C(=O)NCc3ccc(C)o3)cc2nc1CC	35.5	-1.3	18.4	6.3	48.6*	6.0
CC(=O)c1cccc(NC(=O)C2Cc3c(-c4ccco4)ccnc3O2)c1 (stereo unspecified)	.	-1.5	.	.	.	.
CCCCN1C(=O)C(CC(=O)NC(c2ccccc2)c2ccccc2)CC(C(=O)N2CCCCCC2)=C1C (stereo unspecified)	.	0.2	.	.	.	.
O=C(c1ccccc1)c1sc(Nc2ccc3c(c2)OCO3)nc1-c1ccccc1	.	2.7	.	.	.	.
SMILES	tim23-1 inh	MPTP block	Mdm2-MdmX inh	TIM10 inh	tim10-1 inh	tim10-1 confirm
Cc1ccccc1C(=O)OCC(=O)N(C)c1ccccc1	37.3	-2.6	8.9	16.2	51.7*	31.5*
CCOC(=O)c1ccc(NC(=O)c2nc[nH]c2C(=O)NC[C@H](C)O)cc1	.	-0.4	.	.	.	.
CCOC(=O)N1CCN(C(=O)c2oc3ccc(S(=O)(=O)N4CCCCC4)cc3c2C)CC1	22.1	2.3	26.5	7.4	11.6	.
O=C1Nc2cc(C(=O)N3CCN(c4ccccn4)CC3)ccc2S/C1=C\c1ccccc1	42.4	-0.5	18.4	30.5	41.8*	-8.4
CC(C)NC(=O)c1cccc2c(-c3ccc(F)c(F)c3)coc12	.	-0.2	.	.	.	.
Cc1csc(=N)n1-c1ccc(Cl)cc1	39.8	1.7	-11.0	19.0	48.3*	23.4
COc1ccc(/C(C)=N/OCC(=O)Nc2nc3ccccc3s2)cc1	43.0	-0.5	-22.0	10.6	42.0*	28.9*
Cc1cnc(C)c(Nc2nc(C(N)c3ccccc3)cs2)n1 (stereo unspecified)	.	1.9	.	.	.	.
Cc1nc(Oc2ccccc2)c2oc3ccccc3c2n1	5.7	-1.0	14.8	12.6	42.2*	24.1
Nc1nnc(-c2ccccc2)s1	20.8	-0.6	-9.6	5.1	91.6*	8.3
Cc1ccc(S(=O)(=O)NCC(c2ccco2)S(=O)(=O)c2ccccc2)cc1 (stereo unspecified)	27.4	-2.2	6.9	4.9	43.5*	32.6*
O=C(c1ccc2c(c1)OCCO2)N1CCN(c2ncc(C(F)(F)F)cc2Cl)CC1	41.7	-0.2	-14.3	10.4	48.1*	34.4*
COc1cc(/C=C/c2nc(-c3ccccc3O)n[nH]2)cc(OC)c1OC	45.3	40.2	30.8	37.7	40.2*	27.7
CN[C@@H](CO)C(=O)NC[C@H]1O[C@@H](n2cnc3c(N)ncnc32)[C@H](O)[C@@H]1O	.	-1.5	.	.	.	.
Cc1ccnc(SCCn2c(N3CCC(C)CC3)nc3c2c(=O)n(C)c(=O)n3C)n1	31.8	-1.2	5.2	30.1	45.1*	28.1
Nc1nnc(-c2ccc(F)cc2)s1	13.1	-1.7	-6.2	2.5	10.6	.
CCc1c(C)[nH]n(-c2nc(-c3ccccc3)cs2)c1=O	33.5	1.3	-28.7	17.6	49.7*	31.1*
Nc1ccc(Cl)c(-c2nc3ncccc3o2)c1	-0.8	-1.8	4.8	8.0	-0.6	.
Cc1ccccc1OCC(=O)OCC(=O)NC1CCCC(C)C1C (stereo unspecified)	.	0.1	.	.	.	.
CCCCC(=O)NC(=S)Nc1ccc(NC(=O)C(C)C)c(OC)c1	30.9	2.1	10.9	17.5	42.5*	21.2
